CYP2C19 inhib: human CYP2C19 inhibition; P33261; CYP2C19 Supersomes, luciferin-H EGE luminescence, 30 min; inhibition, % at 5 µM; actives 21% (n = 96,000); AID 778;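 active means CYP2C19 inhibition above a set limit at 5 µM in the primary screen, cut at about 50% in these data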
Cav32 inh: inhibitors of human Cav3.2 T-type calcium channel | O95180 | Cav3.2-expressing cells, Fluo-4 calcium fluorescence FDSS; hits give low values | B-score at 10 µM | actives 4% (n = 100,000);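 active means single-dose well whose peak fluorescence ratio is a statistical outlier from its plate by either plate-standardised score or position-corrected B-score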
Target sequence (O95180 whole entry, looked up): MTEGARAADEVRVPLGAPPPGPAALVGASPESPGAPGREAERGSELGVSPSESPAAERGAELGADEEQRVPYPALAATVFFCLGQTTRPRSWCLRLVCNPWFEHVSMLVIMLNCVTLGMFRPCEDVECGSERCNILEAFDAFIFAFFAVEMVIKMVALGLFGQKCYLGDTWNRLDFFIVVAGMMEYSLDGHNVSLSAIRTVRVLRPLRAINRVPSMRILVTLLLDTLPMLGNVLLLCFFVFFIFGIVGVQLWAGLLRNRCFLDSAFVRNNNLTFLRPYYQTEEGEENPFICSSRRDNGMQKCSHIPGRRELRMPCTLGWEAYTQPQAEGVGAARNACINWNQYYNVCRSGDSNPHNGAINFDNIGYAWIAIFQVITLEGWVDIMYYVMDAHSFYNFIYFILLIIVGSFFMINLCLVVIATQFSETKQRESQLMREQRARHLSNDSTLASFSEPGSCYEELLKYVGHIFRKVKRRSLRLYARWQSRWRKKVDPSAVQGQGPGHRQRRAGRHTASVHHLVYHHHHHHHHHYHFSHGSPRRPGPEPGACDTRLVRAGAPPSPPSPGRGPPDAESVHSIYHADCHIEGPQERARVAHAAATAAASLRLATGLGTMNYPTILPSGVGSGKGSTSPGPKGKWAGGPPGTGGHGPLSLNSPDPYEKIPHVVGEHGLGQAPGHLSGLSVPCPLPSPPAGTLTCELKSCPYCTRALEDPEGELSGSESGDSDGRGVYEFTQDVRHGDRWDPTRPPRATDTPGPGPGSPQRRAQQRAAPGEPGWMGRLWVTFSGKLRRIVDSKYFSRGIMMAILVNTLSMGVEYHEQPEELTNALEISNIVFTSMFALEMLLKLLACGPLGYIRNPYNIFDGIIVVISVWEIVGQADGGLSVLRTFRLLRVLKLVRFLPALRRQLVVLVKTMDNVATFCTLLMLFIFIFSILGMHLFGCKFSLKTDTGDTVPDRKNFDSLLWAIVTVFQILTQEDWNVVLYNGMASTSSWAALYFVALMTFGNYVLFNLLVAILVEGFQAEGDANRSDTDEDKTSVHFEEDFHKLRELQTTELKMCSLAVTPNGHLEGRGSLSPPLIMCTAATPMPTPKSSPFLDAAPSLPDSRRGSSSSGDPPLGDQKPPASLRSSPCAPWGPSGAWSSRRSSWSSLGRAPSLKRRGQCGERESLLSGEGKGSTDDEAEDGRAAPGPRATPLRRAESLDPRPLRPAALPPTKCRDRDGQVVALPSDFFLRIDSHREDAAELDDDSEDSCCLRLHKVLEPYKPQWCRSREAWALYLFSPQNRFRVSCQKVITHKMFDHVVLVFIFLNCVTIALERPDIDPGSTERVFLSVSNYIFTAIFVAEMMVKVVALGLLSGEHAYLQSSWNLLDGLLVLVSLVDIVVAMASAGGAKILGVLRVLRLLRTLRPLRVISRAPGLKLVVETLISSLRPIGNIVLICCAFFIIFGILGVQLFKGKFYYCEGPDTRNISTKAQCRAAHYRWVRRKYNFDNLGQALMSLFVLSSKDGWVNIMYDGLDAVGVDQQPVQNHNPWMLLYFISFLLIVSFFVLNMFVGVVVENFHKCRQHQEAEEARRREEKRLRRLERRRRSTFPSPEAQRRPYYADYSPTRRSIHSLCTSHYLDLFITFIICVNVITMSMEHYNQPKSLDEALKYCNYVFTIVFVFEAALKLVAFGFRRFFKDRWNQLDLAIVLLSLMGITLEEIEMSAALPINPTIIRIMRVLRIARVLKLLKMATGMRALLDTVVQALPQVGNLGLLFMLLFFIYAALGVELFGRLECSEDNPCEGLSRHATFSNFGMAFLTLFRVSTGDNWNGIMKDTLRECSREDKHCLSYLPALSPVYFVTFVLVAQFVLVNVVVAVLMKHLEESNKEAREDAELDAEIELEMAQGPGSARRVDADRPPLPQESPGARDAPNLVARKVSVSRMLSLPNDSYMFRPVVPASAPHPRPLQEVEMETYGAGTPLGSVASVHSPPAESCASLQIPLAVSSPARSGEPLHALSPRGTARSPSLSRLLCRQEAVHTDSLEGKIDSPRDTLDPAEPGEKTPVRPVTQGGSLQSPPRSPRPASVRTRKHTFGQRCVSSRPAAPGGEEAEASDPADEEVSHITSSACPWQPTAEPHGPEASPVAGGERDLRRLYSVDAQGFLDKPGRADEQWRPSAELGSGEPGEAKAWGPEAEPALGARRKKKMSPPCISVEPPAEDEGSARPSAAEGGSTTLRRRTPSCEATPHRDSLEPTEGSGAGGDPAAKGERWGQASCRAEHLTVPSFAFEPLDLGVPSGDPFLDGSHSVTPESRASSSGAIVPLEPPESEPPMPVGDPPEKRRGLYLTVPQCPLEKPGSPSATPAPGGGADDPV
CYP2C9 activ: increases human cytochrome P450 2C9 activity; AID 1024; recombinant CYP2C9, luciferin-H conversion, luminescence; hits give high values; factor 1 = untreated enzyme, 0 = blocked; P11712; activation factor at 5 µM; actives 1.4% (n = 96,000);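 active means activation factor of 2 or more for CYP2C9 at a 5 µM dose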
CYP2C19 activ: increases human CYP2C19 enzyme activity | AID 1025 | activation factor at 5 µM | 96,000 tested, under 10 active | recombinant CYP2C19, luciferin-H EGE luminescence; hits give high values; 0 = fully inhibited enzyme, 1 = untreated enzyme;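 active means activation factor of at least 2 at 5 µM in the primary screen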
CYP2C9 inh: blocks human cytochrome P450 2C9. actives 20% (n = 96,000). CYP2C9 Supersomes, luciferin-H conversion, luminescence. inhibition, % at 5 µM. P11712;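 active means blocking of liver enzyme CYP2C9 beyond about 50% at 5 µM, limit read from the data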
Each line names hits and unclear results; the compound was inactive in the other large screens. Rows were chosen to be rich in hits. Some 27% of all compounds tested hit in one or more screens of this group.

COCCCn1c(SCc2ccccc2)nc2cc(OC)c(OC)cc2c1=N	CYP2C19 inhib 54, CYP2C9 inh 64
O=C(NCc1ccco1)C1CCN(C(=O)c2cc3sccc3n2Cc2ccc(F)cc2)CC1	CYP2C19 inhib 86.4, CYP2C9 inh 97.7
O=C(c1ccccc1Oc1nnnn1-c1ccccc1)N1CCOCC1	none
Cc1cc(-c2ccccc2)c(C#N)c(SCC(N)=O)n1	CYP2C9 activ 3
CCN(Cc1ccccc1)Cc1cccc([N+](=O)[O-])c1	none
COC(=O)C[C@H]1c2cc(F)ccc2S(=O)(=O)N1c1ccc(N(C)C)cc1	none (no result: CYP2C19 inhib, CYP2C9 activ, CYP2C19 activ, CYP2C9 inh)
ON1C2CCCCC2N(O)C1c1c(F)c(F)c(F)c(F)c1F (stereo unspecified)	none
Cc1ccc(N(CC(=O)NCc2ccc(F)cc2)S(=O)(=O)c2cccs2)cc1	CYP2C19 inhib 99, CYP2C9 inh 63
C=CCNC(=O)c1onc(CSc2ccc(OC)cc2)c1C(=O)O	CYP2C9 inh 52
CC(C)(C)c1ccc(C(=O)OCCNC(=O)c2c(Cl)nc3ccccn23)cc1	CYP2C19 inhib 59, CYP2C9 inh 92
O=C(NCc1ccc2c(c1)OCO2)c1ccc(CN2CCc3ccccc3C2)cc1	Cav32 inh -5.3
COc1ccc(S(=O)(=O)N(c2onc(C)c2Cl)S(=O)(=O)c2ccc(OC)cc2)cc1	none
CCOC(=O)C1=C(C)N(C)C(=O)NC1c1cc2c(cc1Br)OCO2 (stereo unspecified)	CYP2C19 inhib 62.0
COCCn1c(SCc2cccnc2)nnc1-c1ccco1	none
COc1cccc(CNC(=O)Cn2nc(-c3ccc(Cl)cc3)ccc2=O)c1	CYP2C19 inhib 55, CYP2C9 inh 77
COc1ccc(N(CC(=O)N2CCCCC2)S(=O)(=O)c2c(C)nn(C)c2C)cc1	none
CC1CCN(CC(=O)N2c3ccccc3CCc3ccccc32)CC1	none (no result: CYP2C19 inhib, CYP2C9 activ, CYP2C19 activ, CYP2C9 inh)
CC1Cc2ccccc2N1C(=O)CSc1nnc(Cc2ccccc2)n1CCc1ccccc1 (stereo unspecified)	CYP2C19 inhib 92.3, CYP2C9 inh 93.0 (no result: Cav32 inh)
CCC(c1nnnn1C(C)(C)C)N(Cc1cccs1)Cc1cc2cc(C)c(C)cc2n2nnnc12 (stereo unspecified)	none (no result: CYP2C19 inhib, CYP2C9 activ, CYP2C19 activ, CYP2C9 inh)
Cc1cc(C(=O)Nc2ccccc2)oc1C	none
Cc1ccc(NC(=O)CSc2nnc(CCCCCNC(=O)OC(C)(C)C)o2)c(C)c1	none (no result: CYP2C19 inhib, CYP2C9 activ, CYP2C19 activ, CYP2C9 inh)
O=C(NCC1CCCO1)c1onc(CSc2ccc(Cl)cc2)c1C(=O)O (stereo unspecified)	CYP2C9 inh 51
N=c1c2c(-c3ccccc3)c(-c3ccccc3)n(Cc3ccccc3)c2ncn1CCCn1ccnc1	CYP2C19 inhib 82, CYP2C9 inh 58
O=C(CN1CCN(Cc2cccc(Cl)c2)C1=O)NCc1ccccn1	none
CCN1CCN(c2ccc(NC(=O)c3cccnc3)cc2Cl)CC1	none
Cc1ccc(CN2CCN(CC(=O)NCc3ccc(Cl)cc3)C2=O)cc1	Cav32 inh -4
COC(=O)C1=C(C)N(c2cccc(Cl)c2)C(=O)C1	CYP2C19 inhib 64
CC(C)(C)n1nc2c(c1NC(=O)c1ccc(S(=O)(=O)N3CCCCC3)cc1)CS(=O)C2 (stereo unspecified)	none
COC(=O)C1=C(C)N=C2SC(C)C(=O)N2C1/C=C/c1ccccc1OC (stereo unspecified)	CYP2C19 inhib 81.3, Cav32 inh -7.38, CYP2C9 inh 62.8
CCOC(=O)CNC(=O)Nc1cc(C(C)(C)C)nn1-c1ccccc1	none
O=C1C2C3C=CC(CC3)C2C(=O)N1/N=C/c1ccc(O)cc1 (stereo unspecified)	CYP2C9 activ 2
Cc1ccc(C2C(C#N)=C(N)Oc3c2oc(CO)cc3=O)o1 (stereo unspecified)	none
O=C(NCc1ccco1)c1cnn2c(C(F)F)cc(-c3ccccc3)nc12	CYP2C9 inh 57.8
O=C(O)CCn1c(SCc2cccc3ccccc23)nc2ccccc21	CYP2C9 inh 66.5
COc1cc([C@H]2[C@@H]3CCCC[C@]3(O)CCN2Cc2ccccc2F)ccc1O	CYP2C19 inhib 82.6
COc1ccc(CCCc2nnc(SCC(=O)Nc3ccc(C)c(C)c3)o2)cc1	none
CCOc1ccc2[nH]cc(C(=O)N3CCN(CC)CC3)c(=O)c2c1	none
COc1cc(C(=O)Oc2cc(C)cc(C)c2)cc(OC)c1OC	none (no result: CYP2C19 inhib, CYP2C9 activ, CYP2C19 activ, CYP2C9 inh)
CCCn1cnc2cc(NCc3cccc(OC)c3)ccc21	CYP2C19 inhib 59.1
COn1c(SCC(=O)N(C)C)nc2ccccc2c1=O	none
O=C(CN1C(=O)NC2(CCCCCCC2)C1=O)N1CCOCC1	none
CCOC(=O)c1c(C)[nH]c(C(=O)COC(=O)c2ccc(F)c(S(=O)(=O)N3CCOCC3)c2)c1C	none
CCCCN(CCCNC(=O)C1CCN(S(=O)(=O)CC)CC1)c1ccccc1	none (no result: CYP2C19 inhib, CYP2C9 activ, CYP2C19 activ, CYP2C9 inh)
CC1CN(S(=O)(=O)c2cccs2)CC(C)O1 (stereo unspecified)	none
COc1ccc(CC(=O)OCC(=O)Nc2ncc(Cl)cc2Cl)cc1	CYP2C19 inhib 64, CYP2C9 inh 53 (no result: Cav32 inh)
O=C(CCCN1C(=O)CSc2ncccc21)N1CCN(Cc2ccccc2)CC1	none
CCCn1c(NCc2ccc3c(c2)OCO3)nc2ccccc21	CYP2C19 inhib 59
COc1ccccc1CNC(=O)c1ccccc1N(C)S(C)(=O)=O	none
Cc1ccccc1C(C(=O)NCc1ccco1)N(CC1CCCO1)C(=O)Cn1nnc2ccccc21 (stereo unspecified)	Cav32 inh -3.8
COC(=O)c1ccc(-c2ccc(CNCC(O)c3ccccc3)o2)cc1 (stereo unspecified)	CYP2C19 inhib 60 (no result: Cav32 inh)
Cc1cc(Cl)c(S(=O)(=O)N2CCN(c3ccc(F)cc3)CC2)cc1OCC(N)=O	none
COc1cccc(C2=CC(=O)CC(C)(C)C2)n1	none (no result: CYP2C19 inhib, CYP2C9 activ, CYP2C19 activ, CYP2C9 inh)
Oc1c(C=NCc2ccncc2)sc2ccccc12	CYP2C19 inhib 92.0
O=[N+]([O-])c1ccc(N2CCN(c3ccc(Cl)nn3)CC2)c(Cl)c1	none (no result: Cav32 inh)
O=C(Nc1ccc2c(c1)OCCO2)C1CCCN(S(=O)(=O)c2cnc[nH]2)C1 (stereo unspecified)	CYP2C9 inh 62
Cc1cc(C)nc(SCc2nnc(SCc3ccccc3Cl)o2)n1	CYP2C19 inhib 78, Cav32 inh -6.2
c1ccc(-c2noc(CSc3nnc(Cc4cccs4)n3-c3ccccc3)n2)cc1	Cav32 inh -4.65 (no result: CYP2C19 inhib, CYP2C9 activ, CYP2C19 activ, CYP2C9 inh)
COc1ccccc1NC(=O)c1oc2ccc(C)cc2c1C	CYP2C9 activ 2
Cc1cc(/C=C(\C#N)C(=O)NCc2ccco2)c(C)[nH]1	none (no result: CYP2C19 inhib, CYP2C9 activ, CYP2C19 activ, CYP2C9 inh)
COc1ccc(S(=O)(=O)NCCC(=O)NCc2ccc(F)cc2)cc1	CYP2C9 activ 2.8
O=C(COc1ccc(Cl)cc1Cl)N/N=C/CCc1ccccc1	none (no result: Cav32 inh)
COc1ccc(N/N=C(\C=N\O)C(=O)c2ccc(OC)cc2)cc1	CYP2C19 inhib 75, CYP2C9 inh 88
O=C(NCCCCNC(=O)c1c(F)c(F)c(F)c(F)c1F)c1c(F)c(F)c(F)c(F)c1F	none
CCOC(=O)c1sc2nccc(N(C)C)c2c1N=CNOCc1ccccc1	CYP2C19 inhib 61, CYP2C9 inh 72
Cc1ccc(NC(=O)Cn2cncc2-c2ccc([N+](=O)[O-])cc2)cc1C	none (no result: Cav32 inh)
CC(C)(CO)C(O)C(=O)NCCC#N (stereo unspecified)	none (no result: CYP2C19 inhib, CYP2C9 activ, CYP2C19 activ, CYP2C9 inh)
CCN(CCNC(=O)CN1CCN(Cc2ccc(Cl)cc2)C1=O)c1ccccc1	CYP2C19 inhib 57, Cav32 inh -4, CYP2C9 inh 52
CCN(CC)CCNC(=O)Cc1c(C(=O)O)n(C)c2ccccc12	none
Cc1cc(C(=O)CN2C(=O)CCC2=O)c(C)n1Cc1ccccc1	CYP2C19 inhib 62.4
O=S(=O)(c1cc(Cl)ccc1Br)N1CCCCC1	CYP2C19 inhib 96, CYP2C9 activ 3.2
Cc1cc2nc(NC3=NCN(Cc4ccc5c(c4)OCO5)CN3)nc(C)c2cc1C	none (no result: Cav32 inh)

High-throughput results (PubChem)
